# Reference: ChEMBL document CHEMBL1201862, “PubChem BioAssay data set” (2004)
# In all, about 420,000 compounds went through this assay and about 50,000 (12%) were called active. Another 26% or so got no clear call; they are omitted. No cut-off for these calls is given here. This excerpt belongs to a sample that is enriched for actives.
# Target: Tyrosyl-DNA phosphodiesterase 1 (Homo sapiens) (UniProt Q9NUW8)
# Assay: qHTS for Inhibitors of human tyrosyl-DNA phosphodiesterase 1 (TDP1): qHTS in cells in presence of CPT.
# Format: functional
# Sequence of Tyrosyl-DNA phosphodiesterase 1 (Homo sapiens) (Q9NUW8 whole entry): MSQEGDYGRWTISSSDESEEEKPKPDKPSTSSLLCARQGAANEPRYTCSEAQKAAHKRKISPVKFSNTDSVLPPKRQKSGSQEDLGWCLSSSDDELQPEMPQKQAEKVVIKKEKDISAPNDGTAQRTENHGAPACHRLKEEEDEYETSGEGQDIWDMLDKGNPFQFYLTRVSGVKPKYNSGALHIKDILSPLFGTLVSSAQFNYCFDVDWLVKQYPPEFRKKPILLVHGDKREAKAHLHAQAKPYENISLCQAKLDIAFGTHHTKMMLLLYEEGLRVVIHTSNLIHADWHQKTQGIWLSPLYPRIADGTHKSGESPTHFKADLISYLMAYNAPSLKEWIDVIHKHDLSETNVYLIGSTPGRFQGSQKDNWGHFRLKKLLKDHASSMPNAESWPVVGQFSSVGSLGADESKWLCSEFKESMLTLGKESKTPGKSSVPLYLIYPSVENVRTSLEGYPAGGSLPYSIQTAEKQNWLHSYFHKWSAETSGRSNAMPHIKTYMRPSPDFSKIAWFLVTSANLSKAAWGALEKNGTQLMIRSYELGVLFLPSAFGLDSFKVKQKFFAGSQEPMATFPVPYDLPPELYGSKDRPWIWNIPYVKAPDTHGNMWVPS
row,Compound,Potency
1,ICCCCN1C=S(CI)c2ccccc21 (stereo not given),10 µM (active)
2,Cc1cccc2c1N(CCCCI)C=S2C (stereo not given),3.98 µM (active)
3,COc1ccc(OC)c(/C=C/c2cccc3c2N(CCCCI)C=S3/C=C/c2cc(OC)ccc2OC)c1 (stereo not given),6.31 µM (active)
4,COc1ccccc1/C=C/C(=O)c1cccs1,9.44 µM (active)
5,CC(C)C(C)c1cccc2c1NC=S2C(C)C(C)C (stereo not given),5.62 µM (active)
